MBNL1 CUG block – qHTS Assay for Inhibitors of MBNL1-poly(CUG) RNA binding. Muscleblind-like protein 1 (Homo sapiens), Q9NR56. TR-FRET MBNL1-His/biotin-(CUG)12 binding, 665/545 ratio. Potency, µM (series often up to 57.5 µM), actives largely listed as inhibitors. actives 0.036% (n = 280,000). AID 2675, 2010; active means well fitted inhibition curve with a large enough effect in the signal ratio, with a control signal flat, not every such curve was filed as active; inconclusive means small, poorly fitted or top-dose-only effect, or effect the other way, or a change in a side signal; inactive means no such curve, though single readings can be large or run the other way; the % refers to the signal ratio
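TR-FRET readout: Ex 340 nm, 665/545 nm emission ratio, normalized to buffer-only (basal) and MBNL1-(CUG)12 controls. Complex of MBNL1-His with Biotin-(CUG)12, compounds 92 nM–58 uM, incubated 60 min at room temperature.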
TCR activator – Activators of T cell receptors: qHTS campaign | primary human leukocytes, anti-CD3, IL-2 HTRF, 48 h | Potency, µM (titrated, usually from 9.22 µM), most hits filed as activators | 330,000 tested, under 10 active
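Primary human leukocytes receive a-CD3 beads and test compound and are incubated 48 hr. Secreted IL-2 is then assayed by HTRF, measuring 665nm acceptor emission after 320nm excitation of the europium donor.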
CBFb-RUNX1 inh – qHTS Assay for Compounds Blocking the Interaction Between CBF-beta and RUNX1 for the Treatment of Acute Myeloid Leukemia. AlphaScreen CBFb-His/RUNX1-biotin binding, biochemical. 230,000 tested, under 10 active. Potency, µM (top dose mostly 59.8 µM), actives largely listed as inhibitors. AID 1477, 2009
Target sequence (Q01196 whole entry, looked up): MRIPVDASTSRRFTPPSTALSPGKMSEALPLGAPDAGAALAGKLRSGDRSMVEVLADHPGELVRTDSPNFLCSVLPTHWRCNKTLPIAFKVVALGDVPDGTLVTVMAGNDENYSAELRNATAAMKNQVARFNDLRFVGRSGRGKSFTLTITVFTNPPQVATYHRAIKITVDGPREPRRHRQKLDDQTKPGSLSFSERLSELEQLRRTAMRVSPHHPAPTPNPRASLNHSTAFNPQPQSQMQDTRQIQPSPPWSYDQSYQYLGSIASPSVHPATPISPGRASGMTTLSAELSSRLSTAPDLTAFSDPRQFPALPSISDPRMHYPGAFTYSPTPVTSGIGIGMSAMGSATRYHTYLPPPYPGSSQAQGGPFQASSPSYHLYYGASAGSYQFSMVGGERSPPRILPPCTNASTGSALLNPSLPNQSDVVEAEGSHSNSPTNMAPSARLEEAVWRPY
Target sequence (Q13951 whole entry, looked up): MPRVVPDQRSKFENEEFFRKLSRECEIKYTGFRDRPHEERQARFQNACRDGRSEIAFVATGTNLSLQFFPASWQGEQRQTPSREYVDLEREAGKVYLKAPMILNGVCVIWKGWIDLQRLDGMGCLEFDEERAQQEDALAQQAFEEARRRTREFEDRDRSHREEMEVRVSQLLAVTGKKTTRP
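Read-out: AlphaScreen. Format: His-CBF-beta with biotinylated RUNX1 (30 nM each) preincubated 20 min, compound 15 min, Ni-chelate plus streptavidin beads 90 min; room temperature throughout.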
Integrin act MD – qHTS for Activators of Integrin-Mediated Alleviation for Muscular Dystrophy | alpha7betagal myoblasts, beta-gal FDG fluorescence, 48 h | Potency, µM (series often up to 38.3 µM), hits mostly activators | actives 0.064% (n = 350,000) | AID 624291, 2012; further: nearly all actives have a fitted effect of over 60% in size
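alpha7betagal+/- myoblasts (passage 13, 250/well) treated 48 h at 37C with compounds at 1:260 dilution of DMSO stock. Lysed, then beta-galactosidase activity read as FDG fluorescence (ex 480/em 540) after 30 min, with pre-read for autofluorescence.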
MBNL1-CUG FRET – qHTS Assay for Inhibitors of MBNL1-poly(CUG) RNA binding: Initial hit validation from the primary screen | Potency, µM (titrated, usually from 57.6 µM), hits mostly inhibitors | actives 50% (n = 140) | AID 493199, 2011 | shares compounds with MBNL1 CUG block | TR-FRET MBNL1-His / biotin-(CUG)12 binding, 60 min
MBNL1-CUG Alpha – qHTS Assay for Inhibitors of MBNL1-poly(CUG) RNA binding: Initial hit validation in AlphaScreen assay for MBNL1-(CUG)12 binding; shares compounds with MBNL1 CUG block; AlphaScreen MBNL1-His / biotin-(CUG)12 binding; Potency, µM (doses to about 57.7 µM), hits mostly inhibitors; actives 30% (n = 140)
Menin-MLL HTRF – qHTS Assay for Inhibitors of MBNL1-poly(CUG) RNA binding: Counterscreen HTRF assay; shares compounds with MBNL1 CUG block; His-Menin/biotin-MLL peptide TR-FRET counterscreen; Potency, µM (highest dose often 57.6 µM), hits mostly inhibitors; actives 20% (n = 120)
Each line names hits and unclear results; the compound was inactive in the other large screens (follow-up assays come after a bar, where shown). Rows were chosen to be rich in hits. Some 0.086% of all compounds tested hit in one or more screens of this group. Unless noted, the call rests on the fitted dose curve; in most records, active means well fitted curve in the direction sought with a large enough effect; inconclusive means small, poorly fitted or top-dose-only effect, or another doubt; inactive means no such curve, though single readings can be large; an effect the other way counts as inactive or inconclusive.

CC1NC(=O)NC1CCCCCC(=O)NCCc1ccccc1 (stereo unspecified)	MBNL1 CUG block 0.45µM, CBFb-RUNX1 inh inconclusive
COC(=O)c1ccc(/C=N\NC(=O)CC(=O)NCCc2ccccc2)cc1	none
Cc1ccc(S(=O)(=O)N2CCN(C(=O)c3ccco3)CC2)cc1C	none (no result: CBFb-RUNX1 inh)
O=C(Cn1cccc1C(=O)c1ccccc1)NCCCc1ccccc1	Integrin act MD 4µM (no result: CBFb-RUNX1 inh)
COc1ccc(Cl)cc1NC(=O)CC(=O)Nc1cc(Cl)ccc1OC	Integrin act MD 14µM (no result: CBFb-RUNX1 inh)
O=C(Nc1ccc(N2CCOCC2)c(Cl)c1)c1ccc([N+](=O)[O-])o1	MBNL1 CUG block inconclusive
[O-]/C(=C(\C(=S)NCc1ccco1)[n+]1ccccc1)c1ccccc1Br	none
COc1ccc(Cl)cc1NC(=O)Cn1cccc1	none (no result: TCR activator)
CCCc1[nH]nc2c1C(c1cccc(OC)c1)C(C#N)=C(N)O2 (stereo unspecified)	none
Cc1ccccc1C(=O)c1cccn1CC(=O)NCCCc1ccccc1	none (no result: CBFb-RUNX1 inh)
COc1cc(NC(=O)CSc2nc3ccccc3c(=O)n2C)ccc1NC(=O)c1ccco1	none
Cc1ccc(P(C)(=O)c2ccc(C)cc2)cc1	none
O=C(CSc1nc2[nH]ncc2c(=O)[nH]1)N1CCCC1	none
Cc1ccc(S(=O)(=O)Oc2ccccc2/C=N/NC(N)=S)cc1	none
CC(=O)c1c(C)nc(C)nc1NC(=O)Cc1ccccc1	MBNL1 CUG block inconclusive
CCCC(=O)Nc1ccc(S(=O)(=O)Nc2cc(OC)ncn2)cc1	none (no result: CBFb-RUNX1 inh)
CN1CCN(C2CCN(S(=O)(=O)c3ccc(C(C)(C)C)cc3)CC2)CC1	none (no result: CBFb-RUNX1 inh)
OC(COc1ccccc1CNCc1cccnc1)CN1CCc2ccccc2C1 (stereo unspecified)	MBNL1 CUG block 13µM | MBNL1-CUG FRET 16µM | MBNL1-CUG Alpha inconclusive | Menin-MLL HTRF inconclusive
CSc1ncccc1C(=O)OCC(=O)c1cc(C)n(C)c1C	Integrin act MD 10µM (no result: MBNL1 CUG block, CBFb-RUNX1 inh)
COC(=O)/C=c1/s/c(=C(/C#N)C(=O)N2CCOCC2)n(-c2ccccc2)c1=O	none
O=C(OCc1cn([C@H]2C[C@H](c3ccc(Cl)cc3)N(Cc3cccs3)C[C@@H]2O)nn1)c1ccccc1	none (no result: MBNL1 CUG block, TCR activator, CBFb-RUNX1 inh)
CC(=O)Nc1nc(-c2ccc(Cl)cc2)nc(C)c1C(C)=O	MBNL1 CUG block 25µM | MBNL1-CUG FRET inconclusive | MBNL1-CUG Alpha inconclusive | Menin-MLL HTRF inconclusive
O=C(NC1(O)C(=O)c2ccccc2C1=O)c1c(Cl)cccc1Cl	MBNL1 CUG block inconclusive, Integrin act MD inconclusive
NC(=O)c1nsc(C(=O)N(c2ccccc2)C(C(=O)NCc2ccc(F)cc2)c2ccc(O)cc2)c1N (stereo unspecified)	MBNL1 CUG block inconclusive, Integrin act MD 2.2µM (no result: CBFb-RUNX1 inh)
O=C(c1cc(Cl)ccc1Cl)N1CCOCC1	none
C=CCC[C@@H](Cc1ccc(F)cc1)C(=O)OC[C@@H](NC(=O)[C@@H](CC=C)CC(=O)N[C@@H](CO)Cc1ccccc1)C(C)(C)C	none (no result: MBNL1 CUG block, CBFb-RUNX1 inh)
COc1ccc(S(=O)(=O)Nc2ccc(S(=O)(=O)Nc3nccs3)cc2)cc1	Integrin act MD 13µM (no result: CBFb-RUNX1 inh)
O=C(NC1(O)C(=O)c2ccccc2C1=O)c1ccccc1	none (no result: MBNL1 CUG block) | MBNL1-CUG FRET 21µM | MBNL1-CUG Alpha 13µM | Menin-MLL HTRF inactive
CCC(=O)Nc1nc(C)c(C(=O)NC2CCCCC2)s1	none
COc1ccc(/C=C(\NC(=O)c2ccc(C)cc2)C(=O)Nc2ccc(C(=O)O)cc2)cc1	MBNL1 CUG block inconclusive, Integrin act MD 11µM (no result: CBFb-RUNX1 inh)
COc1ccc(-c2cc(COc3ccccc3)on2)cc1	Integrin act MD 10µM (no result: MBNL1 CUG block)
CCn1c(C)cc(C(=O)COC(=O)c2cccnc2SC)c1C	none (no result: MBNL1 CUG block, CBFb-RUNX1 inh)
O=c1nc(NC2CCCC2)ccn1Cc1cccc(Br)c1	none (no result: TCR activator)
Cc1ccc(S(=O)(=O)Oc2ccccc2/C=N/N=C(N)N)cc1	MBNL1 CUG block 18µM | MBNL1-CUG FRET 16µM | MBNL1-CUG Alpha inactive | Menin-MLL HTRF inconclusive
COc1ccc(/C=C(\NC(=O)c2ccc(OC)cc2)C(=O)Nc2ccc(C(=O)O)cc2)cc1	none (no result: CBFb-RUNX1 inh)
Cc1cccc(C)c1NC(=O)CCCCCC1NC(=O)NC1C (stereo unspecified)	MBNL1 CUG block 0.71µM, CBFb-RUNX1 inh inconclusive
COCCSc1ccccc1C(=O)Nc1cc(C)cc(C)c1	Integrin act MD 4.5µM
Cc1cccc(OCc2nc(C#N)c(N3CCCC3)o2)c1	Integrin act MD 3.5µM
COC(=O)C1=C(C)NC(C)=C(C(=O)OC)C1c1ccccc1OCc1c(C)no[n+]1[O-]	Integrin act MD 2.8µM
Cc1[nH]c(=O)[nH]c1C(=O)CCCCC(=O)OCC(=O)Nc1ccccn1	MBNL1 CUG block 0.045µM (no result: CBFb-RUNX1 inh)
CCOC(=O)CCCCC(=O)c1[nH]c(=O)[nH]c1CSc1nc2ccccc2[nH]1	MBNL1 CUG block inconclusive
CN(C)c1ccnc2sc(C(=O)c3ccc(Br)cc3)c(N)c12	none
Cc1ccc(NP(=O)(Nc2ccc(C)cc2)Nc2ccc(C)cc2)cc1	Integrin act MD 3.2µM
